“And” between values parts separate entries of the source, which are not always exact repeats. Equal values may be shown once. This is part of a sample that, as a whole, favours compounds with a hit. Of some 83,000 tested, about 20% had one in any assay.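 Values shown are percent growth following 48 h exposure of cells in 96-well plates to a single concentration of compound; below 10 was considered active.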 Unmarked numbers belong to inactive results. The source made the active and inactive calls.

The test concerns MDA-MB-468 breast. Put plainly: NCI-60 one-dose screen, 48 h (100 = growth as untreated, 0 = no growth, -100 = all killed). Particulars: 10 µM unless noted.
Take `N#CN1CC[C@H](C(=O)Nc2ncc(-c3ccncc3)s2)C1`: the growth was -35.7% (active).

As for `CC(/C=C/c1ccccc1)=N/NC(=O)c1ccncc1`, the growth was 98.8%.

Consider `COc1ccc(/C=C/C(=O)c2ccc(NC(=O)CSc3nnc(-c4ccc5nc(-c6ccc(Cl)cc6)[nH]c5c4)o3)cc2)cc1`, for which the growth is 110%.

As for `CCCCCc1ccc(S(=O)(=O)Nc2cccc(-c3csc(NCCN4CCN(C)CC4)n3)c2)cc1`, the growth was 87.3%.

Take `COc1ccc2[nH]cc(-c3noc(C(=O)c4cn(C)c5ccc(F)cc45)n3)c2c1`: the growth was 102%.

With `Cc1[nH]c(C(=O)Nc2ccccc2OCc2cccc(C(=O)NCCN)c2)c(Cl)c1Cl`, the growth was 10.7%.

In the case of `COc1cc(-c2cc(=O)oc3cc(O)ccc23)cc(OC)c1OC`, the growth was 74.2%.

`CCCCCCNC(=O)Oc1ccc(/C(=C(/C)Cc2ccc(OC)cc2)c2ccc(OCCN3CCCCC3)cc2)cc1`: the growth was 88.6%.

For `CCN(CC)CCCC(C)Nc1cnc(C(=O)Nc2cc(F)cc3cccnc23)cn1` (stereo not given), the growth was 6.24% (active) and -66.3% (active).

Consider `Cc1nc(-c2cc3ccccc3oc2=O)ccc1C(=O)/C=C/c1ccc(N2CCOCC2)cc1`, for which the growth was 45.6%.

For `O=S(=O)(c1ccc(N/N=C\c2ccccc2Cl)cc1)c1ccc(N/N=C/c2ccccc2Cl)cc1`, the growth was 91.5%.

On to `COCCn1cc(-c2nc(-c3cn(CCOC)c4ncccc34)cs2)c2cc(F)ccc21`, for which the growth was -10.9% (active).

In the case of `CC(C)CNC(=O)c1ccccc1C(=O)NC1(C(=O)NCC(C)C)CCCC1`, the growth is 101% and 121%.

`CN1CCN(c2ccc(/C=N/Nc3nc4ccccc4c(=O)n3-c3ccccc3)cc2)CC1`: the growth is 90.8%.

Consider `CC(=O)N1N=C(c2ccc(Cl)cc2)CC1c1c(C)nn(-c2ccccc2)c1N(C)Cc1ccccc1` (stereo not given), for which the growth is 58.9%.

For `C[C@H]1[C@H]2C3=CC[C@@H]4[C@@]5(C)C/C(=C/c6ccncc6)C(=O)C(C)(C)[C@@H]5CC[C@@]4(C)[C@]3(C)CC[C@@]2(C(=O)N2CCN(C)CC2)CC[C@@H]1C`, the growth was 41.1%.

Turning to `O=C1c2cc(Cl)ccc2-c2c(O)cc(Cl)cc21`, the growth is 48.6%.

Turning to `OC(c1cc(-c2ccc(Cl)cc2)nc2c(Cl)cccc12)C1CCCCN1` (stereo not given), the growth is -86.7% (active).

Turning to `O=C(Nc1ccncc1)C(=O)c1cn(S(=O)(=O)c2ccc(Br)cc2)c2ccccc12`, the growth was 6.9% (active).

For `COc1cc(-c2nn(C(=O)NCCN3CCN(C)CC3)cc2-c2ccncc2)ccc1Cl`, the growth is 60.9%.

Consider `N#CC(C#N)=Cc1c(-c2ccccc2)[nH]c2ccccc12`, for which the growth was 32%.

For `O=CN1N=C(c2ccc(F)cc2)CC1c1cccc(Nc2ccnc3cc(C(F)(F)F)ccc23)c1` (stereo not given), the growth was 29.2%.

`CCN1C(=O)N(CC)C2C1NN=c1s/c(=C3\C(=O)N(CC(C)(C)C)c4ccccc43)c(=O)n12` (stereo not given): the growth was 18%.

`COc1ccc(Cn2cc3c(c2-c2ccccc2)CCc2cnoc2-3)cc1OC`: the growth was -9% (active).

Take `COc1ccc(C(=O)C(C)C)c2ccccc12`: the growth is 102%.

On to `Nc1nc2cc(O)ccc2n2cc3c(F)cccc3c12`, for which the growth was 18.6%.

In the case of `CC/C=C\C[C@H](F)C/C=C1/C(=O)C=C[C@@H]1C/C=C\CCCC(=O)OC`, the growth was 17.9%.

As for `COc1ccc(-c2cc(-c3ccc(OC)cc3)c3sc(=O)[nH]c3n2)cc1`, the growth was 96.4%.

`Cc1ccc(S(=O)(=O)N2CCc3ccc(O)c4c3C2Cc2ccc3c(c2-4)OCO3)cc1` (stereo not given): the growth was 1.75% (active).

As to `CC1=C[C@H]2c3c(c(O)c(O)c4oc5c(C)cccc5c(=O)c34)[C@H](c3cc(O)c(O)c4oc5c(C)cccc5c(=O)c34)[C@H]2C(C)(C)C1`, the growth was 21.6%.

Take `O=C(Nc1ccc(N2CCNCC2)cc1)c1[nH]ncc1Nc1cc(Oc2ccccc2)ncn1`: the growth is 34.6%.

On to `O=[N+]([O-])c1ccc(-c2cc3c(Nc4ccc(Cl)c(C(F)(F)F)c4)ncnc3s2)cc1`, for which the growth is -10.2% (active).

Turning to `O=C1C(Cl)=C(Nc2ccc3c(c2NC2=C(Cl)C(=O)c4ccccc4C2=O)C(=O)c2ccccc2C3=O)C(=O)c2ccccc21`, the growth is 5.98% (active).

Turning to `CCCS(=O)(=O)Nc1ccc(F)c(C(=O)c2c[nH]c3ncc(-c4ccc(OCCCC5CCCCN5)nc4)cc23)c1F` (stereo not given), the growth is 69.6%.

On to `O=c1/c(=C\c2ccc(-c3ccccc3)o2)sc2nc(-c3ccccc3)nn12`, for which the growth is 124%.

Turning to `O=C(Nc1cccc(Cl)c1)Nc1cccc(Cn2c(=O)[nH]c3ccc(Oc4ncccn4)cc3c2=O)c1`, the growth was -0.625% (active).

For the compound `Nc1ccc2cc(Br)c3ccccc3c2c1`, the growth is 4.15% (active).

As for `Cc1ccc(/C=C2\CN(C(=O)C(Cl)Cl)C/C(=C\c3ccc(C)cc3)C2=O)cc1`, the growth is -65.9% (active).

Turning to `COC1=CC=CC2(OC)C3(O)CCCc4cccc(c43)N3C(=O)COC132` (stereo not given), the growth is 115%.

`Cc1c(-c2ccc(C3CCCCC3)cc2)nc2ccc(F)cc2c1C(=O)O`: the growth is 74.4%.

(Values after PubChem BioAssay (NCI).)
